# Reference: the supplement of paper PMC8975748
# Where a name gives a salt, the structure may show the parent alone. ± gives the standard deviation of the averaged measurements.
# Tests used:
# [1] = test system: Saccharomyces cerevisiae BY4741 SeMeCo community; assay: mean cell size (pixel area) (pixels); higher = larger cells; details: 10 µM; 24 h; SM minimal medium
# Summary of the method: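 Mean cell pixel area per well was measured in a four-plasmid fluorescent community of Saccharomyces cerevisiae BY4741, where every plasmid complements one auxotrophy and carries a fluorescent marker. Cells from an overnight preculture at OD600 = 1.0 were diluted to OD600 = 0.3 and dispensed at 70 µl into 384-well plates acoustically predosed with drug to a final 10 µM in SM medium. Incubation lasted 24 h, followed by paraformaldehyde fixation, automated confocal imaging and analysis in Harmony. Reported figures are averaged over 3 replicates. Same SeMeCo high-content imaging drug screen: Selleck FDA-approved drugs at 10 µM, 24 h in SM medium, 384-well plates, 3 replicates.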
# [2] = test system: Saccharomyces cerevisiae BY4741 SeMeCo community; assay: z-score of prototroph abundance vs DMSO median; higher = larger share of this subpopulation than in DMSO controls; details: 10 µM; 24 h; SM minimal medium; subpopulation (auxotrophy): Prototroph
# Summary of the method: (§1)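 Cells of a Saccharomyces cerevisiae BY4741 community, carrying four plasmids that each restored one auxotrophy and encoded a distinct fluorescent protein, were pre-grown overnight to OD600 1.0 and diluted to 0.3. A 70 µl volume was added to 384-well plates acoustically predosed with library drugs (10 µM final) and grown 24 h in minimal SM medium. After paraformaldehyde fixation, automated confocal microscopy was used, with single-auxotroph fluorescent strains for thresholds and autofluorescence correction. The abundance of each subpopulation was scored as a z-score against the vehicle-well median.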
# [3] = test system: Saccharomyces cerevisiae BY4741 SeMeCo community; assay: z-score of subpopulation abundance vs DMSO median, subpopulation auxotrophic for M; higher = larger share of this subpopulation than in DMSO controls; details: 10 µM; 24 h; SM minimal medium; subpopulation (auxotrophy): M
# Summary of the method: as §1
# [4] = test system: Saccharomyces cerevisiae BY4741 SeMeCo community; assay: z-score of subpopulation abundance vs DMSO median, subpopulation auxotrophic for L; higher = larger share of this subpopulation than in DMSO controls; details: 10 µM; 24 h; SM minimal medium; subpopulation (auxotrophy): L
# Summary of the method: as §1
# [5] = test system: Saccharomyces cerevisiae BY4741 SeMeCo community; assay: z-score of subpopulation abundance vs DMSO median, subpopulation auxotrophic for U; higher = larger share of this subpopulation than in DMSO controls; details: 10 µM; 24 h; SM minimal medium; subpopulation (auxotrophy): U
# Summary of the method: as §1
# [6] = test system: Saccharomyces cerevisiae BY4741 SeMeCo community; assay: z-score of subpopulation abundance vs DMSO median, subpopulation auxotrophic for H; higher = larger share of this subpopulation than in DMSO controls; details: 10 µM; 24 h; SM minimal medium; subpopulation (auxotrophy): H
# Summary of the method: as §1
# [7] = test system: Saccharomyces cerevisiae BY4741 SeMeCo community; assay: z-score of subpopulation abundance vs DMSO median, subpopulation auxotrophic for LU; higher = larger share of this subpopulation than in DMSO controls; details: 10 µM; 24 h; SM minimal medium; subpopulation (auxotrophy): LU
# Summary of the method: as §1
# [8] = test system: Saccharomyces cerevisiae BY4741 SeMeCo community; assay: z-score of subpopulation abundance vs DMSO median, subpopulation auxotrophic for LM; higher = larger share of this subpopulation than in DMSO controls; details: 10 µM; 24 h; SM minimal medium; subpopulation (auxotrophy): LM
# Summary of the method: as §1
# [9] = test system: Saccharomyces cerevisiae BY4741 SeMeCo community; assay: z-score of subpopulation abundance vs DMSO median, subpopulation auxotrophic for HM; higher = larger share of this subpopulation than in DMSO controls; details: 10 µM; 24 h; SM minimal medium; subpopulation (auxotrophy): HM
# Summary of the method: as §1
# [10] = test system: Saccharomyces cerevisiae BY4741 SeMeCo community; assay: z-score of subpopulation abundance vs DMSO median, subpopulation auxotrophic for HU; higher = larger share of this subpopulation than in DMSO controls; details: 10 µM; 24 h; SM minimal medium; subpopulation (auxotrophy): HU
# Summary of the method: as §1
# [11] = test system: Saccharomyces cerevisiae BY4741 SeMeCo community; assay: z-score of subpopulation abundance vs DMSO median, subpopulation auxotrophic for HL; higher = larger share of this subpopulation than in DMSO controls; details: 10 µM; 24 h; SM minimal medium; subpopulation (auxotrophy): HL
# Summary of the method: as §1
# [12] = test system: Saccharomyces cerevisiae BY4741 SeMeCo community; assay: z-score of subpopulation abundance vs DMSO median, subpopulation auxotrophic for HLU; higher = larger share of this subpopulation than in DMSO controls; details: 10 µM; 24 h; SM minimal medium; subpopulation (auxotrophy): HLU
# Summary of the method: as §1
# [13] = test system: Saccharomyces cerevisiae BY4741 SeMeCo community; assay: z-score of subpopulation abundance vs DMSO median, subpopulation auxotrophic for HLM; higher = larger share of this subpopulation than in DMSO controls; details: 10 µM; 24 h; SM minimal medium; subpopulation (auxotrophy): HLM
# Summary of the method: as §1
# [14] = test system: Saccharomyces cerevisiae BY4741 SeMeCo community; assay: z-score of subpopulation abundance vs DMSO median, subpopulation auxotrophic for HUM; higher = larger share of this subpopulation than in DMSO controls; details: 10 µM; 24 h; SM minimal medium; subpopulation (auxotrophy): HUM
# Summary of the method: as §1
# [15] = test system: Saccharomyces cerevisiae BY4741 SeMeCo community; assay: z-score of subpopulation abundance vs DMSO median, subpopulation auxotrophic for LUM; higher = larger share of this subpopulation than in DMSO controls; details: 10 µM; 24 h; SM minimal medium; subpopulation (auxotrophy): LUM
# Summary of the method: as §1
# [16] = test system: Saccharomyces cerevisiae BY4741 SeMeCo community; assay: z-score of subpopulation abundance vs DMSO median, subpopulation auxotrophic for HLUM; higher = larger share of this subpopulation than in DMSO controls; details: 10 µM; 24 h; SM minimal medium; subpopulation (auxotrophy): HLUM
# Summary of the method: as §1
# [17] = test system: Saccharomyces cerevisiae BY4741 SeMeCo community; assay: z-score of subpopulation abundance vs DMSO median, subpopulation auxotrophic for UM; higher = larger share of this subpopulation than in DMSO controls; details: 10 µM; 24 h; SM minimal medium; subpopulation (auxotrophy): UM
# Summary of the method: as §1
SMILES,mean cell size [1],z-score of prototroph abundance [2],z-score of subpopulation abundance [3],z-score of subpopulation abundance [4],z-score of subpopulation abundance [5],z-score of subpopulation abundance [6],z-score of subpopulation abundance [7],z-score of subpopulation abundance [8],z-score of subpopulation abundance [9],z-score of subpopulation abundance [10],z-score of subpopulation abundance [11],z-score of subpopulation abundance [12],z-score of subpopulation abundance [13],z-score of subpopulation abundance [14],z-score of subpopulation abundance [15],z-score of subpopulation abundance [16],z-score of subpopulation abundance [17]
C#CCN[C@@H]1CCc2ccccc21 [Rasagiline Mesylate],12.49 ± 0.065,0.23,0.65,1.22,-0.4,0.22,0.5,0.42,-0.43,-0.74,0.37,0.21,-0.04,-0.47,0.19,0.44,–
CCCCCCCCCCCCCCCCCCOP(=O)([O-])OC1CC[N+](C)(C)CC1 [Perifosine (KRX-0401)],9.8 ± 0.56,–,-5.15,-0.46,-2.84,3.48,12.1,1.78,12.7,8.89,18.8,13.3,31.5,45.1,10.2,180,7.06
COc1ccc(Cl)cc1C(=O)NCCc1ccc(S(=O)(=O)NC(=O)NC2CCCCC2)cc1 [Glyburide (Glibenclamide)],12.36 ± 0.11,-0.6,-0.21,1.58,-0.59,0.81,-0.07,1.74,0.56,-0.2,1.09,0.43,-0.04,-0.09,1.11,0.01,-0.02
CC1=C(C(=O)OCCN(Cc2ccccc2)c2ccccc2)C(c2cccc([N+](=O)[O-])c2)C(P2(=O)OCC(C)(C)CO2)=C(C)N1 (centres undefined) [Efonidipine],12.6 ± 0.14,–,0.03,0.97,0.34,–,1.04,2.26,1.87,1.86,–,1.2,1.02,1.54,2.5,1.4,0.8
CC(=O)Oc1ccccc1C(=O)O [Aspirin],12.5 ± 0.23,–,1.14,-0.15,-0.25,0.67,0.01,0.16,-0.38,-0.71,–,-0.85,0.21,-0.14,-0.25,-0.5,-0.21
O=C1N=C(O)NC1(c1ccccc1)c1ccccc1 [Phenytoin Sodium],12.527 ± 0.0075,-0.72,-0.37,0.11,1.21,-0.03,0.96,-0.6,-1.02,-0.05,-0.83,0.17,0.15,0.83,-0.31,1.18,0.67
CCOC(=O)c1ccc(O)cc1 [Ethylparaben],12.5 ± 0.25,-1.38,-0.6,-0.33,1.83,-0.25,0.65,-0.67,-0.62,1.78,-0.54,-0.25,0.26,0.44,0.63,1.8,1.66
CC1(C)[C@H](C(=O)O)N2C(=O)C[C@H]2S1(=O)=O [Sulbactam sodium],12.54 ± 0.013,-0.92,0.51,-0.23,1.59,–,0.63,-0.08,0.23,1.1,0.14,0.64,-0.2,1.25,0.21,0.51,–
C[C@]1(Cn2ccnn2)[C@H](C(=O)O)N2C(=O)C[C@H]2S1(=O)=O [Tazobactam],12.4 ± 0.26,-0.17,-0.32,-0.56,0.75,-1.1,0.66,-0.39,-0.74,0.31,-0.38,0.12,-0.56,-0.01,0.22,0.69,0.66
COc1c(N2CCNC(C)C2)c(F)cc2c(=O)c(C(=O)O)cn(C3CC3)c12 (centres undefined) [Gatifloxacin],12.4 ± 0.17,-0.15,-0.13,-0.51,0.81,-0.44,0.36,-0.79,-0.89,0.38,-0.93,-0.36,-0.34,0.51,-0.33,-0.38,0.32
O=C(O)c1cc(-c2ccc(F)cc2F)ccc1O [Diflunisal],13.1 ± 0.14,–,-2.15,0.56,-2.37,-1.33,-1.6,-1.23,-1.55,-2.05,-0.87,-0.75,-0.45,-2.64,-1.08,-0.39,–
COc1ccnc(C[S+]([O-])c2nc3cc(-n4cccc4)ccc3[nH]2)c1C (centres undefined) [Ilaprazole sodium],12.7 ± 0.23,–,1.1,1.32,-1.54,5.12,-0.87,1.43,1.14,-0.9,6.22,2.72,3.01,0.43,0.43,0.94,-1.01
CCN(CC)CCOC(=O)c1ccc(N)cc1 [Procaine HCl],12.5 ± 0.25,0.84,-0.44,-0.69,-0.15,-0.47,-0.34,0,-0.71,-0.49,–,0.02,-0.24,-1.23,0.14,0.26,-0.8
Nc1c(CC(=O)O)cccc1C(=O)c1ccccc1 [Amfenac Sodium Monohydrate],12.78 ± 0.078,0.49,0.25,-0.33,0.11,-0.38,-0.63,0.25,1.16,-0.95,-0.27,0.63,2.36,0.74,-0.56,0.57,–
O=C(c1ccc(F)cc1)C1CCN(CCn2c(=O)[nH]c3ccccc3c2=O)CC1 [Ketanserin],12.33 ± 0.039,0.15,0.03,-0.47,0.03,–,-0.66,0.46,-0.51,-0.13,0.13,0.14,-0.05,-0.47,-0.27,0.5,–
